RORgamma inh = blocks mouse ROR gamma transcriptional activity; P51450; Drosophila S2 Gal4-RORgamma UAS-luciferase reporter, 20 h; Potency, µM (highest dose often 53.6 µM), for the others: top-dose activity change, negative = inhibition, usual class: inhibitors; actives 5.4% (n = 310,000); AID 2551; also: nearly all actives have a fitted effect of over 60% in size
Target sequence (P51450 whole entry, looked up, the tested form may be a part): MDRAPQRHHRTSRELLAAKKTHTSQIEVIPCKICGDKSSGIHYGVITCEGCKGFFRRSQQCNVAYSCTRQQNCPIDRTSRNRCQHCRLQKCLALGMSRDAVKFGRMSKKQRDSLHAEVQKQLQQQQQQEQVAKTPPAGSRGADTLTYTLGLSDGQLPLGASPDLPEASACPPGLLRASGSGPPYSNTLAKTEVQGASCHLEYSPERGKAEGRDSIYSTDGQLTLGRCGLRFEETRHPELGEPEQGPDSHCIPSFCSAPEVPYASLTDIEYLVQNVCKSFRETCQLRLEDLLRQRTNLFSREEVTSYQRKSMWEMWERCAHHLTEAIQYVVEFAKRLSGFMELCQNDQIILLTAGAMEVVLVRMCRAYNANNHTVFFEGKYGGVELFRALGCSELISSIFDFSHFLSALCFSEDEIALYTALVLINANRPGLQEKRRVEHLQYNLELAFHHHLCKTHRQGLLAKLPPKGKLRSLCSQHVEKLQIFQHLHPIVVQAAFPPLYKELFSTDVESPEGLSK
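Using a luciferase readout, inhibitors were identified by reduced reporter activity in Drosophila cells coexpressing a copper-inducible Gal4–ROR gamma fusion and UAS-driven Photinus luciferase, incubated 20 hr after 700 uM copper sulfate.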
TDP1 cell CPT = DT40-hTDP1 cell growth loss with CPT. chicken DT40 Tdp1-/-;hTDP1 cells + 20 nM CPT, ATP luminescence, 48 h. Potency, µM (highest dose often 46.2 µM), without a hit: at the highest dose activity change, negative = growth inhibition, actives largely listed as inhibitors. actives 12% (n = 420,000). AID 686979; also: nearly all actives have a fitted effect of over 55% in size
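Chicken DT40 Tdp1-/- cells complemented with human TDP1, 400 cells/well, exposed to compounds plus 20 nM camptothecin for at least 48 h at 37 C; viability read as ATP content by CellTiter-Glo luminescence.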
ALOX12 inh = blocks human arachidonate 12S-lipoxygenase | P18054 | purified 12hLO, xylenol orange hydroperoxide absorbance | Potency, µM (top dose mostly 108 µM), without a hit: at the highest dose activity change, negative = inhibition, usual class: inhibitors | actives 1.1% (n = 580,000) | AID 1671190
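Purified human 12hLO (150 nM final) in 25 mM Hepes, 0.01% Triton X-100, pH 7.0 was preincubated 15 min at room temperature with compound. Then 40 uM arachidonic acid was added, 30 min. Hydroperoxide was read by Fe-XO absorbance ratio 573/405 nm.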
DT40 TDP1 no CPT = qHTS for Inhibitors of human tyrosyl-DNA phosphodiesterase 1 (TDP1): qHTS in cells in absence of CPT; Potency, µM (series often up to 46.2 µM), for inactives: at the highest dose activity change, negative = growth inhibition, usual class: inhibitors; actives 15% (n = 420,000); DT40 Tdp1-/- hTDP1 cells, no CPT, ATP luminescence, 48 h; AID 686978, 2013; also: nearly all actives have a fitted effect of over 55% in size
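Luminescent ATP content (CellTiter-Glo) served as the growth readout. Knockout chicken DT40 cells expressing human TDP1 were exposed to compounds without camptothecin for a minimum 48 hr at 37 °C.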
ELG1 repair inh = ELG1-dependent DNA repair inhibition; HEK293T ELG1-luciferase reporter, luminescence, 16 h; DNA damage induced by 5-fluorouridine; Potency, µM (top dose mostly 46.1 µM), inactives show at the highest dose activity change, negative = inhibition, actives largely listed as inhibitors; actives 2.3% (n = 330,000); also: nearly all actives have a fitted effect of over 55% in size
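Step one: seed 2,000 cells per well. Step two: pin-transfer compound or DMSO alongside 5-fluorouridine. Step three: incubate 16 hr, 37 °C, 5% CO2. Step four: add ONE-Glo, wait 30 min, read luminescence.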
VP16 counter = counter-screen for ROR gamma inhibitors: Gal4-VP16 reporter | Potency, µM (doses to about 53.6 µM), inactives show at the highest dose activity, negative = inhibition, actives largely listed as inhibitors | Drosophila S2 Gal4-VP16 UAS-luciferase, luminescence, 20 h | actives 3.5% (n = 310,000);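 also: Gal4-VP16 expression switched on by copper sulfate through the metallothionein promoter; nearly all actives have a fitted effect of over 50% in size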
An asterisk follows results filed as active; [ ] = another dose, or the depositor's remark. Only some compounds are listed: those with a hit (about 15% of all), similar ones and a draw of the others. Calls follow the shape of the dose curve; as a rule, active = well fitted curve in the direction sought with a large enough effect; inconclusive = small, poorly fitted or top-dose-only effect, or another doubt; inactive = no such curve, though single readings can be large; an effect the other way counts as inactive or inconclusive. % is scaled to controls: 0 for no effect and ±100 for the full control effect; potency is read from the fitted curve at half-maximal effect.

How did COc1ccc(NC(=O)CN(C)CC(=O)Nc2ccccc2)cc1 do in these assays?
ALOX12 inh: -3%

What do the screens show for `C=C1C(=O)OC2C[C@@]3(C)CCCC(=C)[C@@H]3CC12` (some centres not stated)?
RORgamma inh: inconclusive; TDP1 cell CPT: 27µM*; DT40 TDP1 no CPT: 24µM*; VP16 counter: -29%

What do the screens show for `COc1ccc(CNC(=O)c2nc(SC(C)C)ncc2Cl)cc1`?
TDP1 cell CPT: 29µM*; ALOX12 inh: inconclusive; DT40 TDP1 no CPT: 23µM*

How did CCOc1ccc2[nH]cc(-c3csc(N)n3)c2c1 do in these assays?
RORgamma inh: 0%; TDP1 cell CPT: inconclusive; ALOX12 inh: 10%; DT40 TDP1 no CPT: 10µM*; ELG1 repair inh: -20%; VP16 counter: 1%

Results for Cc1c(C(=O)N2CCC3(CC2)CC(=O)c2ccccc2O3)cccc1[N+](=O)[O-] ?
TDP1 cell CPT: 18µM*; ALOX12 inh: -37%; DT40 TDP1 no CPT: 23µM*; ELG1 repair inh: inconclusive

What do the screens show for `COc1cc2c(C#N)c(N3CCOCC3)nc(N)c2c(N)n1`?
RORgamma inh: -34%; TDP1 cell CPT: 13µM*; ALOX12 inh: 0%; DT40 TDP1 no CPT: 23µM*; ELG1 repair inh: 0%; VP16 counter: inconclusive

What do the screens show for `c1ccc(Cc2cc[n+](Cc3ccccn3)cc2)cc1`?
RORgamma inh: 10%; TDP1 cell CPT: 21µM*; ALOX12 inh: 478%; DT40 TDP1 no CPT: 9.2µM*; ELG1 repair inh: 0%; VP16 counter: 8%

What do the screens show for `Cc1ccccc1N(C)C1CN(Cc2cccs2)C1`?
ALOX12 inh: 46%[176 µM]

What do the screens show for `Cc1cccc(NC(=S)NNC(=O)CCn2cc(C)cn2)c1`?
RORgamma inh: 0.11µM*; TDP1 cell CPT: 3%; ALOX12 inh: 13%; DT40 TDP1 no CPT: -3%; ELG1 repair inh: 12%; VP16 counter: 1µM*

Results for CN1CCC(=O)N([C@H](CSc2ccc(Br)cc2)Cc2ccccc2)CC1 ?
RORgamma inh: 14%; TDP1 cell CPT: 21µM*; ALOX12 inh: -19%; DT40 TDP1 no CPT: inconclusive; ELG1 repair inh: 0%; VP16 counter: -12%

What do the screens show for `Cn1c(C(C#N)C(=O)c2ccco2)nc2ccccc21` (configuration not stated)?
RORgamma inh: inconclusive; TDP1 cell CPT: 2%; ALOX12 inh: 47%; DT40 TDP1 no CPT: inconclusive; ELG1 repair inh: inconclusive; VP16 counter: 6.3µM*

What do the screens show for `NC(=S)N/N=C/c1ccccc1OC(=O)/C=C/c1ccccc1`?
RORgamma inh: 3.5µM*; TDP1 cell CPT: 5.2µM*; ALOX12 inh: 5.6µM*; DT40 TDP1 no CPT: 0.52µM*; ELG1 repair inh: 3%; VP16 counter: 3.5µM*

Results for COc1cc(CNCCc2ccc(S(N)(=O)=O)cc2)ccc1OCC(=O)NC1CCCCC1 ?
RORgamma inh: -8%; TDP1 cell CPT: inconclusive; ALOX12 inh: inconclusive; DT40 TDP1 no CPT: -28%; ELG1 repair inh: 7%; VP16 counter: -6%

Results for CN(C)CCNC(=O)c1nc(-c2cccc3[nH]ccc23)no1 ?
ALOX12 inh: 8%

Results for COc1ccccc1CN1CCC2(CC1)CCN(C(=O)c1cc(C(F)(F)F)cc(C(F)(F)F)c1)CC2 ?
RORgamma inh: -1%; TDP1 cell CPT: inconclusive; ALOX12 inh: 8%[57.4 µM]; DT40 TDP1 no CPT: 21µM*; VP16 counter: 9%

Results for Cc1cccc(Cn2c(CNS(=O)(=O)c3ccc(Cl)s3)nc3cccnc32)c1 ?
TDP1 cell CPT: inconclusive; ALOX12 inh: -12%; DT40 TDP1 no CPT: inconclusive

Results for COc1cccc(C(=O)Nc2ccccc2-c2ccccc2)c1 ?
TDP1 cell CPT: -27%; ALOX12 inh: inconclusive; DT40 TDP1 no CPT: inconclusive; ELG1 repair inh: 10%

How did Cc1ccc(CN(C)C(=O)Cn2c(=O)c3c(ncn3C3CCCC3)n(Cc3ccccc3)c2=O)o1 do in these assays?
ALOX12 inh: 0%

What do the screens show for `O=C1NCc2ccccc2CC12CCCN2Cc1c(F)cccc1F` (configuration not stated)?
ALOX12 inh: 5%[6.33 µM]

Results for CCCOc1ccc(C(=O)Nc2nc(C)c(Cc3ccc4c(c3)OCO4)s2)cc1 ?
RORgamma inh: inconclusive; TDP1 cell CPT: inconclusive; ALOX12 inh: inconclusive; DT40 TDP1 no CPT: 7.3µM*; ELG1 repair inh: inconclusive; VP16 counter: inconclusive

Results for O=S(=O)(c1ccc(F)c(F)c1)N1CCN(Cc2ncc(-c3ccc(F)cc3)o2)CC1 ?
ALOX12 inh: -10%

How did CC(=O)Nc1cccc(C(=O)/C=C/c2ccc[nH]2)c1 do in these assays?
RORgamma inh: 38%; TDP1 cell CPT: inconclusive; ALOX12 inh: inconclusive; DT40 TDP1 no CPT: inconclusive; ELG1 repair inh: inconclusive; VP16 counter: 8%

What do the screens show for `c1ccc(-c2nnc3ccc(-c4ccoc4)nn23)nc1`?
ALOX12 inh: 29%[176 µM]

How did COc1ccc(C2c3ccc4ccccc4c3Oc3ncn(CCCO)c(=N)c32)cc1OC (configuration not stated) do in these assays?
RORgamma inh: -20%; TDP1 cell CPT: inconclusive; ALOX12 inh: -4%; DT40 TDP1 no CPT: 21µM*; ELG1 repair inh: -1%; VP16 counter: -21%

What do the screens show for `C=CC[C@H](CC(=O)N(CCO)Cc1ccccc1)C(=O)N[C@@H](COC(=O)[C@@H](CC=C)CC(=O)OC(C)(C)C)Cc1c[nH]c2ccccc12`?
TDP1 cell CPT: inconclusive; ALOX12 inh: -9%; DT40 TDP1 no CPT: inconclusive; ELG1 repair inh: 18µM*

Results for O=C(CSc1nnc(COc2ccccc2)o1)N1CCN(c2ccccc2)CC1 ?
RORgamma inh: -1%; TDP1 cell CPT: -21%; ALOX12 inh: 6%; DT40 TDP1 no CPT: inconclusive; ELG1 repair inh: 0%; VP16 counter: -12%

How did COc1ccc(NC(=O)CN2C(=O)NC3(CCOCC3)C2=O)cc1OC do in these assays?
ALOX12 inh: 7%

How did CCn1ncc(CN2CC[C@@H]3C(=O)NCCCCCCN(Cc4ccncc4)[C@@H]3C2)c1C do in these assays?
ALOX12 inh: 70%

What do the screens show for `CCc1nn(-c2ccccc2)c2c1CN(C(=O)NCC(=O)OC)C(c1ccc(F)cc1)c1cccn1-2` (configuration not stated)?
ALOX12 inh: -19%

Bioassay records from PubChem.
